Assay outcomes (PubChem BioAssay)
GDH-TPI counter: inhibits GDH-TPI coupling enzymes, artifact for Mtb FBA screen; GDH-TPI coupled enzyme counterscreen, NADH absorbance; inhibition, % at 4.8 µM; hit rate 1.2% among 360,000; AID 588335; in the data active = inhibition above about 30%;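 note: 0% = DMSO wells and 100% = wells lacking the enzyme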
PrPC surface inh: reduces human prion protein on the cell surface; P04156; cell surface PrPC, TR-FRET read-out; inhibition, % at 13.8 µM; hit rate 0.43% among 370,000; AID 720596; in the data active = inhibition above about 24%; note: 0% = median of the test wells and 100% = reference compound wells
Y pestis TopoI: Y. pestis Topo-I inhibition via cleavage products; activity, % at 10 µM; hit rate 0.064% among 360,000; Y. pestis Topo-I cleavage product accumulation, plate reader; in the data active = activity above about 50%, passing the limit was not always enough
FBA Mtb inh: Mtb fructose-bisphosphate aldolase inhibition; P9WQA3; purified M. tuberculosis FBA, fluorescence read-out; inhibition, % at 1 µM; hit rate 2.3% among 360,000; in the data active = inhibition above about 27%;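 note: 0% = vehicle and 100% = reference inhibitor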
Target sequence (P9WQA3 whole entry, looked up): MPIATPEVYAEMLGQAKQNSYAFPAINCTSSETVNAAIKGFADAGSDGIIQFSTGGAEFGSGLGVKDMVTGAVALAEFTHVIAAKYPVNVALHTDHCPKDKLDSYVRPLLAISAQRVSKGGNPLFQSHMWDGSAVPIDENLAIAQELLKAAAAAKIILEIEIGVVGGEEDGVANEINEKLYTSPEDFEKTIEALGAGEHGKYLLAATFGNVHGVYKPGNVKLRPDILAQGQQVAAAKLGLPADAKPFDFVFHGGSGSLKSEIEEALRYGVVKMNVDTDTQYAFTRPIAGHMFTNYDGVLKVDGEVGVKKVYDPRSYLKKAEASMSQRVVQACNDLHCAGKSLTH
TcdB inh: blocks C. difficile toxin B glycohydrolase activity. hit rate 0.24% among 350,000. AID 652162. inhibition, % at 9.99 µM. P18177. TcdB glycohydrolase enzymatic assay, plate reader; in the data active = inhibition above about 10%
The depositor's hits bear a star; / = not tested or not shown; + = active, no number. Only some compounds are listed: those with a hit (about 3.2% of all), similar ones and a draw of the others.

SMILES	GDH-TPI counter	PrPC surface inh	Y pestis TopoI	FBA Mtb inh	TcdB inh
O=C(c1cccnc1)N1C[C@H]2[C@@H](c3ccccc31)[C@@H](CO)N2C(=O)C1CCCCC1	/	/	/	/	-1
C[C@]12c3[nH]c4cc(-c5ccco5)ccc4c3CCN1C(=O)[C@@H](CC(=O)NCC13CC4CC(CC(C4)C1)C3)C[C@@H]2C(=O)N1CCOCC1	9	-13	34	15	0
O=C(Nc1cccc(-c2cn3cccnc3n2)c1)c1ccc(Br)o1	20	-3	1	+	0
CN(C)CCCN1C(=O)c2cc3ccccc3cc2C1=O	0	6	-2	16	0
COc1ccc(N=c2cc(-c3ccc(O)cc3)oc3ccccc23)cc1	8	-8	-2	-5	2
CCNC(=O)C[C@H]1CC[C@H]2[C@H](COc3ccc(NS(=O)(=O)c4ccccc4C)cc3C(=O)N2C)O1	/	/	/	/	-1
COc1ccc(CCn2c(N)c(C#N)c3nc4ccccc4nc32)cc1OC	10	-8	9	16	/
CCOC(=O)CSC1=Nc2ccccc2C2=NC(CC(=O)NCc3cccs3)C(=O)N12 (stereo unspecified)	9	3	4	5	/
CN(Cc1ccccc1)C(=O)COC(=O)Cc1ccc(Cl)cc1	1	6	14	-3	3
CCOc1cc(/C=N/NC(=O)c2cc(-c3cccc(OC)c3)nc3ccccc23)ccc1O	37*	7	-1	0	1
CCNC(=O)C[C@H]1CC[C@@H]2[C@@H](COc3ccc(NC(C)=O)cc3C(=O)N2C)O1	/	/	/	/	25*
O=C(C1=C[C@@H](C2CC2)C[C@@H](OCCCCO)O1)N1CCCCCCC1	/	/	/	/	0
C[C@H]1CCCCO[C@H](CN(C)Cc2ccc(C(=O)O)cc2)[C@@H](C)CN([C@@H](C)CO)C(=O)c2cc(NC(=O)Nc3ccccc3)ccc2O1	/	/	/	/	-14
O=C(NC1CCCCC1)N(Cc1cc2cc3c(cc2[nH]c1=O)OCCO3)C1CCCCC1	35*	2	11	8	/
COc1ccc2[nH]c(C(=O)N/N=C/c3ccc(OC)c(O)c3)cc2c1	49*	-10	-15	0	2
CN(C)CCCN1C(=O)c2cccc3cccc(c23)C1=O	29	-33	-6	34*	1
N#Cc1ccc(Sc2nc3ccccc3[nH]2)cc1C#N	-2	6	-3	-1	/
C#CCn1c2ccccc2c(=O)n1C(C)C	/	0	/	121*	0
CN1C(=O)S/C(=C/c2cccnc2)C1=O	32*	-1	1	-5	/
Cc1noc(C)c1S(=O)(=O)Nc1ccc2c(c1)C(=O)N([C@@H](C)CO)C[C@H](C)[C@H](CN(C)C(=O)c1ccncc1)OCCCC[C@@H](C)O2	/	/	/	/	0
CC(=O)Nc1ccc(/C=N/Nc2nc3ccccc3s2)cc1	20	8	-14	1	1
O=c1cc(O)c2c(=O)n(-c3ccccc3)c3c(c2o1)CCCCC3	32*	-5	-7	2	/
CN1/C(=C/C=C/c2n(C)c3cc([N+](=O)[O-])c([N+](=O)[O-])cc3[n+]2C)C(C)(C)c2ccccc21	5	-75	-17	-20	12*
CC(=O)Nc1ccc(/C=N/NC(=S)NC(C)C)cc1	40*	-14	-14	-2	1
COc1ccc(S(=O)(=O)Nc2ccc3c(c2)C(=O)N([C@@H](C)CO)C[C@H](C)[C@@H](CN(C)C(=O)Cc2ccccc2)OCCCC[C@@H](C)O3)cc1	/	/	/	/	1
SMILES	GDH-TPI counter	PrPC surface inh	Y pestis TopoI	FBA Mtb inh	TcdB inh
Cc1onc(-c2ccccc2Cl)c1C(=O)Nc1cnn(Cc2ccccc2)c1	3	6	4	2	13*
CCOc1ccccc1NC=C1C(=O)OC(C)(C)OC1=O	41*	5	-2	-1	/
COC(=O)C[C@@H]1CC[C@@H]2[C@H](COc3ccc(NS(=O)(=O)c4ccccc4Cl)cc3C(=O)N2C)O1	/	/	/	/	0
C[C@H](CO)N1C[C@H](C)[C@H](CN(C)C)Oc2ncc(C#CC(C)(C)O)cc2C1=O	/	/	/	/	-1
CCn1c(C)nc2cc(C(=O)N/N=C/c3ccc(N4CCOCC4)cc3)ccc21	34*	2	7	4	0
CNC[C@H]1Oc2c(NS(=O)(=O)c3c(C)noc3C)cccc2C(=O)N([C@@H](C)CO)C[C@H]1C	/	/	/	/	-5
COc1cccc(-n2c(SCC(=O)N3CCOCC3)nnc2-c2c[nH]c3ccccc23)c1	11	4	10	5	11*
Cc1cc(OCC(=O)Nc2ccccn2)c2c(C)c(C)c(=O)oc2c1	-6	-8	-1	11	1
Cc1cc(OCC(=O)NCc2ccccn2)c2c(C)c(C)c(=O)oc2c1	22	-13	1	120*	-1
N#Cc1ncc(N=Cc2ccc(N(CCCl)CCCl)cc2)s1	52*	8	-9	-1	1
C[C@@H](NC(=O)C[C@@H]1CC[C@H](NC(=O)c2cccnc2)[C@@H](CO)O1)c1ccccc1	/	/	/	/	1
COc1ccc(/C(C)=N/N2C(=O)c3ccccc3NC2c2ccc(O)c(OC)c2)cc1 (stereo unspecified)	35*	7	-6	12	9
COc1ccc(OC)c(/C=C(\NC(=O)c2ccccc2)C(=O)N/N=C/c2ccc(C)s2)c1	49*	-5	32	-3	/
CC1CCCCN1Cc1ccc(N)cc1 (stereo unspecified)	-7	-6	-1	1	/
N#C/C(=C\c1ccc(OCc2ccc(Br)cc2)cc1)C(=O)Nc1cccc(C(=O)O)c1	-2	-7	4	0	0
O=C(COc1cccnc1[N+](=O)[O-])N1CCN(S(=O)(=O)c2ccccc2)CC1	-10	0	-2	-1	/
O=C(NCCN1C(=O)S/C(=C\c2ccc(F)cc2)C1=O)c1cccc(S(=O)(=O)N2CCOCC2)c1	36*	-5	-4	-3	2
Cc1ccc(-c2nc(-c3ccncc3)no2)cc1	2	3	10	2	2
COc1ccccc1-c1nc(C#N)c(N2CCC(Cc3ccccc3)CC2)o1	19	3	4	44*	/
CC1(C)CC(N2CCN(c3ccccc3)CC2)=CC(=[N+]2CCCC2)C1	45*	9	-7	-6	/
Cc1nc2c(C#N)cnn2c2c1CCN(Cc1ccccc1)N2C	44*	14	-2	7	2
COC(=O)C1=CN(Cc2ccccc2)C=C(C(=O)OC)C1c1ccc(O)c(OC)c1	4	-2	6	3	0
c1ccc(C2=Nn3c(Cn4nnc5ccccc54)nnc3SC2)cc1	13	-6	-1	4	3
CC(C)C(=O)Nc1cccc(-c2nc3ccccc3o2)c1	14	0	11	8	/
CC(Oc1ccc(Cl)cc1)C(=O)Nc1ccccc1N1CCOCC1 (stereo unspecified)	5	15	32	-2	3
